# According to PubChem BioAssay AID2284148 (EPA ToxCast):
# Calls of active or inactive are those of the source. The calls were made as follows: active = hit-call score of the fitted dose curve at least 0.9, where 1 is the maximum; inactive = score below 0.9.
# Biological target: human Cholecystokinin Receptor CCK1 (CCKA) Agonism, CCKAR (gene 886) (UniProt P32238)
# Assay: ERF_TW_GPCR_hCCKAR: Eurofins (ERF) G Protein-Coupled Receptor (GPCR) Radioligand Binding LeadHunter Assay for human Cholecystokinin Receptor CCK1 (CCKA) Agonism
# Experimental: ERF_TW_GPCR_hCCKAR is a biochemical, single-readout assay that uses extracted gene-proteins in a cell-free assay. Measurements were taken 1 hour after chemical dosing in a 96-well plate. See CCK1 (CCKA) Human Cholecystokinin GPCR Binding (Antagonist Radioligand) Assay, Panlabs.ERF_TW_GPCR_hCCKAR is an assay component calculated from the ERF_TW_GPCR_hCCKAR assay. It is designed to measure radioligand binding using a type of binding reporter as detected by scintillation counting with radiometry technology.Data from the assay component ERF_TW_GPCR_hCCKAR was analyzed at the assay endpoint, ERF_TW_GPCR_hCCKAR, in the positive analysis fitting direction relative to DMSO as the negative control and baseline of activity. Using a type of binding reporter, loss-of-signal activity can be used to understand changes in binding as they relate to gene CCKAR. To generalize the intended target to other relatable targets, this assay endpoint is annotated to the gpcr intended target family, where the subfamily is cholecystokinin.
# 1321-N1 (human astrocytoma) stably transfected with a plasmid encoding the human recombinant CCK1 receptor are used to prepare membranes in modified HEPES buffer pH 7.4. A 5 ug aliquot of membrane is incubated with 0.11 nM [125I]CCK-8 for […] at 25C. […] Membranes are filtered and washed, the filters are then counted to determine [125I]CCK-8 specifically bound. […]
# human Cholecystokinin Receptor CCK1 (CCKA) Agonism, CCKAR (gene 886), sequence (P32238 whole entry, looked up): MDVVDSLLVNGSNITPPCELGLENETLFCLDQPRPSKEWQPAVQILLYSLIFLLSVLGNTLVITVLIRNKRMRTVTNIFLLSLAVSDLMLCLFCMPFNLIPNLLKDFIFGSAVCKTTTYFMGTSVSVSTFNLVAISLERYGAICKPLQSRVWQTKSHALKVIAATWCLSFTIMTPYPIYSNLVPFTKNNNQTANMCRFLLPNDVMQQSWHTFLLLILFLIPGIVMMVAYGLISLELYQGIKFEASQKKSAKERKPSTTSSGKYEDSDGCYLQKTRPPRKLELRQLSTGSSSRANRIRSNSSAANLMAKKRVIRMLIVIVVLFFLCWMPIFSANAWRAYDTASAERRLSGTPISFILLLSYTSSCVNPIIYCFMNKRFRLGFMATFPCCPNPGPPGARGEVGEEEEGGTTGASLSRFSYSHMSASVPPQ
SMILES,outcome,AC50
CCCCC[C@H](O)CC(=O)CCc1ccc(O)c(OC)c1,inactive,–
O=C(/C=C/c1ccc(O)cc1)CC(=O)/C=C/c1ccc(O)cc1,–,1990 nM (active)
